The nature of assay [1]: Human pregnane X receptor (PXR) small molecule agonists, qHTS cell viability counter screen (AID 1346977). Further: nearly all actives have a fitted effect of over 50% in size. An outline of the steps: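 Measures live-cell protease fluorescence (CellTiter-Fluor) in PXR-Luc HepG2 cells treated 24hr with compounds at 37C. Cells had 5hr to attach before pin transfer of DMSO solutions.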
(In general: Quantitative high-throughput screening tests each substance at several concentrations.)

Assay [2] can be described thus: Caspase-3/7 induction in HepG2 cells by small molecules, qHTS assay (AID 1346978). Further: nearly all actives have a fitted effect of over 15% in size. The gist of the method: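 Wild-type HepG2 cells, 2,000/well, settled 5 hr at 37 C and 5% CO2, then compound-treated for 17 hr; caspase-3/7 activity read by luminescent Caspase-Glo 3/7 after 30 min at room temperature.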
The nature of assay [3]: Caspase-3/7 induction in CHO-K1 cells by small molecules, qHTS cell viability counter screen (AID 1346979). Further: nearly all actives have a fitted effect of over 35% in size. Further: potency means the concentration at half of the fitted maximal effect. The gist of the method: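 In the same wells as the caspase read, viability of compound-treated wild-type CHO-K1 cells was assessed using CellTiter-Fluor, added after 16hr at 37C and measured by fluorescence following 1hr further incubation.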
Assay [4] in a line: Caspase-3/7 induction in CHO-K1 cells by small molecules, qHTS assay (AID 1346980). Further: nearly all actives have a fitted effect of over 15% in size. The gist of the method:
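Wild-type CHO-K1 cells exposed to compounds for 17hr at 37 C, 5% CO2. Caspase-3/7 activity then measured by Caspase-Glo 3/7 luminescence after 30min at room temperature.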

Assay [5] in a line: Caspase-3/7 induction in HepG2 cells by small molecules, qHTS cell viability counter screen (AID 1346981). Further: series mostly up to about 92 µM; nearly all actives have a fitted effect of over 30% in size. An outline of the steps:
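Cell viability is measured as a cytotoxicity counter screen alongside the Caspase-Glo 3/7 readout in identical wells. Wild-type HepG2 cells are treated with test compounds for 16 hr at 37 C before CellTiter-Fluor addition and a 1-hr incubation.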

The target in assay [6] is Nuclear receptor subfamily 1 group I member 2 (Homo sapiens) (UniProt O75469). Nature of the assay: Human pregnane X receptor (PXR) small molecule agonists, qHTS assay (AID 1346982). Further: nearly all actives have a fitted effect of over 35% in size. Further: potency means the concentration at half of the fitted maximal effect. An outline of the steps:
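Cells: HepG2 stably carrying PXR-Luc. Medium held 5% charcoal-stripped FBS. Compounds in DMSO added after 5 hr plating, incubated 24 hr, then luminescence quantified with ONE-Glo.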

For assay [7], the target named is Acetylcholinesterase (Homo sapiens) (UniProt P22303). Kind of assay: Acetylcholinesterase (AChE) small molecule antagonists: colormetric cell-based qHTS assay (AID 1347395; calls by dose curve; further: nearly all actives have a fitted effect of over 30% in size; further: potency means the concentration at half of the fitted maximal effect). An outline of the steps:
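Endogenous AChE of human neuroblastoma SH-SY5Y cells was measured with an Ellman-type DTNB/acetylthiocholine mix. Compound pretreatment lasted 30 min at 37 C; substrate reaction ran 90 min at 37 C.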

Assay [8] shares this target. Kind of assay: Acetylcholinesterase (AChE) small molecule antagonists: enzyme-based qHTS assay (AID 1347397; calls by dose curve; further: nearly all actives have a fitted effect of over 55% in size; further: potency means the concentration at half of the fitted maximal effect). Particulars: Potency: AChE enzyme activity inhibition. An outline of the steps: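 Colorimetric DTNB read-out of thiocholine released from acetylthiocholine by recombinant human AChE (50 mU/mL as dispensed). Compounds were preincubated 30 min at RT before substrate/DTNB addition, with a 10 min RT reaction.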

Assay [9] shares this target. Kind of assay: Acetylcholinesterase (AChE) small molecule antagonists: fluorescence cell-based qHTS assay (AID 1347398; calls by dose curve; further: nearly all actives have a fitted effect of over 50% in size; further: potency means the concentration at half of the fitted maximal effect). Particulars: Potency: AChE activity. An outline of the steps:
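SH-SY5Y, 2,000 cells/well, attached overnight; cmpd 30 min 37 C; acetylthiocholine/Thiolite Green cocktail 40 min RT; fluorescence Ex/Em 490/520 nm.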

For assay [10] the target is unchanged. Nature of the assay: Acetylcholinesterase (AChE) small molecule antagonists: enzyme-based qHTS assay with human liver microsomes (AID 1347399; calls by dose curve; further: nearly all actives have a fitted effect of over 60% in size; further: potency means the concentration at half of the fitted maximal effect). Particulars: Potency: qHTS inhibition. An outline of the steps: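 Recombinant human AChE (50 mU/mL in the enzyme mix) and human liver microsomes (0.25 mg/mL final) were preincubated with compound and NADPH (0.25 mg/mL final) for 30 min at 37 C. Acetylthiocholine/DTNB was then added; thiocholine was read colorimetrically after 10 min at room temperature.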

For assay [11], the target named is Cytochrome P450 2D6 (Homo sapiens) (UniProt P10635). Nature of the assay: Cytochrome P450 Family 2 Subfamily D Member 6 (CYP2D6) small molecule antagonists: luciferase reporter qHTS assay (AID 1671196). Further: nearly all actives have a fitted effect of over 50% in size. Further: potency means the concentration at half of the fitted maximal effect. The gist of the method:
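Enzyme and proluciferin substrate were first combined with test chemical for 10 min at room temperature. Adding NADPH regeneration solution started a 1 h reaction, stopped with luciferin detection reagent and read by luminescence 20 min later.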
For orientation: Reporter assays use an easily measured gene product as a stand-in for the process of interest.

The target of assay [12] is Cytochrome P450 2C19 (Homo sapiens) (UniProt P33261). Kind of assay: Cytochrome P450 Family 2 Subfamily C Member 19 (CYP2C19) small molecule antagonists: luciferase reporter qHTS assay (AID 1671197). Further: nearly all actives have a fitted effect of over 65% in size. Further: potency means the concentration at half of the fitted maximal effect. The gist of the method:
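CYP2C19 P450-Glo, 1536-well qHTS. Cpd + enzyme/proluciferin substrate 10 min RT; + NADPH regen, 37C 1 h; stop with luciferin detection reagent, 20 min RT, luminescence (RLU). Pos ctrl ketoconazole.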

Assay [13] has as its target Cytochrome P450 2C9 (Homo sapiens) (UniProt P11712). Nature of the assay: Cytochrome P450 Family 2 Subfamily C Member 9 (CYP2C9) small molecule antagonists: luciferase reporter qHTS assay (AID 1671198). Further: nearly all actives have a fitted effect of over 50% in size. Further: potency means the concentration at half of the fitted maximal effect. An outline of the steps:
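P450-Glo proluciferin substrate with CYP2C9 enzyme; 10 min RT preincubation, then NADPH regeneration 1 h at 37C; luciferin detection reagent 20 min RT, luminescence in relative luminescence units.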

For assay [14], the target named is Voltage-gated inwardly rectifying potassium channel KCNH2 (Homo sapiens) (UniProt Q12809). Nature of the assay: Human Ether-a-go-go-Related Gene (hERG) channel small molecule antagonists: fluorescence cell-based qHTS assay (AID 1671200). An outline of the steps: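 Quantitative HTS in hERG-U2OS cells: thallium entry through the channel reports activity, read as continuous 480/540 nm fluorescence over 2 min after stimulus addition.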
(The hERG channel carries a current that helps repolarise heart muscle cells.)

The target of assay [15] is Cytochrome P450 3A4 (Homo sapiens) (UniProt P08684). Nature of the assay: Cytochrome P450 Family 3 Subfamily A Member 4 (CYP3A4) small molecule antagonists: luciferase reporter qHTS assay (AID 1671201). The gist of the method: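 Inhibition of CYP3A4 is measured as loss of light: the enzyme converts a proluciferin substrate to luciferin, detected luminescently. Reaction ran 1 h at room temperature with NADPH regeneration after a 10 min compound preincubation.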

The target of assay [16] is Cytochrome P450 1A2 (Homo sapiens) (UniProt P05177). Kind of assay: Cytochrome P450 Family 1 Subfamily A Member 2 (CYP1A2) small molecule antagonists: luciferase reporter qHTS assay (AID 1671199). Further: nearly all actives have a fitted effect of over 50% in size. Further: potency means the concentration at half of the fitted maximal effect. An outline of the steps: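 Compounds were incubated with CYP1A2 and a luminogenic proluciferin substrate for 10 min at room temperature before the reaction was started with NADPH regeneration solution. After 1 h, detection reagent was added and light output, proportional to CYP activity, was recorded.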

Assay [17] concerns the target Nuclear receptor subfamily 1 group I member 2 (Rattus norvegicus) (UniProt Q9R1A7). Nature of the assay: Rat pregnane X receptor (rPXR) activation by small molecules, qHTS assay (AID 1346983). Further: nearly all actives have a fitted effect of over 20% in size. As to conditions: rPXR luciferase reporter cells, One-Glo luminescence, 24 h; stronger effect = higher value. An outline of the steps:
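Cell-based rPXR activation assay: rPXR cells, 2,000 per well, rested 5hr at 37 C, then exposed to compounds in DMSO for 24 hr at 37 C. Luciferase activity read by One-Glo luminescence after 30 min at room temperature.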

Assay [18] concerns the target Nuclear receptor subfamily 1 group I member 2 (Homo sapiens) (UniProt O75469). Nature of the assay: CYP3A4 induction through human pregnane X receptor (PXR) by small molecules, qHTS assay (AID 1346984). Further: nearly all actives have a fitted effect of over 40% in size. The gist of the method:
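Quantitative HTS in DPX-2 cells, i.e. HepG2 transfected with PXR response element and CYP3A4-promoter luciferase. Compounds in DMSO incubated 24hr at 37C; then P450-Glo CYP3A4 substrate, 3uM final, 3hr; One-Glo luminescence.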

For assay [19] the target is unchanged. Nature of the assay: Human pregnane X receptor (PXR) activation by small molecules, qHTS assay (AID 1346985). Further: nearly all actives have a fitted effect of over 40% in size. The gist of the method: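 DPX-2 cells (HepG2 co-transfected with a PXR response element and a CYP3A4-promoter luciferase construct) were seeded at 2,000 per well, rested 5 hr at 37C, then exposed to DMSO-dissolved compounds for 24 hr. Activation was read as luciferase luminescence.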

Molecules are shown by their SMILES. “And” between values parts separate entries of the source, which are not always exact repeats. Equal entries are not always repeated. Inconclusive results are not listed. Where a structure was tested more than once in an assay, its records may differ in their call. The source made the active and inactive calls. Unless noted, the call rests on the fitted dose curve; in most records, active means well fitted curve in the direction sought with a large enough effect in the repeat runs; inconclusive means weak or mixed curves; inactive means no such curve, though single readings can be large; an effect the other way counts as inactive or inconclusive.
On the % scale 0 is the no-effect control and ±100 the full control effect.

Sequence of Cytochrome P450 1A2 (Homo sapiens) (P05177 whole entry, looked up): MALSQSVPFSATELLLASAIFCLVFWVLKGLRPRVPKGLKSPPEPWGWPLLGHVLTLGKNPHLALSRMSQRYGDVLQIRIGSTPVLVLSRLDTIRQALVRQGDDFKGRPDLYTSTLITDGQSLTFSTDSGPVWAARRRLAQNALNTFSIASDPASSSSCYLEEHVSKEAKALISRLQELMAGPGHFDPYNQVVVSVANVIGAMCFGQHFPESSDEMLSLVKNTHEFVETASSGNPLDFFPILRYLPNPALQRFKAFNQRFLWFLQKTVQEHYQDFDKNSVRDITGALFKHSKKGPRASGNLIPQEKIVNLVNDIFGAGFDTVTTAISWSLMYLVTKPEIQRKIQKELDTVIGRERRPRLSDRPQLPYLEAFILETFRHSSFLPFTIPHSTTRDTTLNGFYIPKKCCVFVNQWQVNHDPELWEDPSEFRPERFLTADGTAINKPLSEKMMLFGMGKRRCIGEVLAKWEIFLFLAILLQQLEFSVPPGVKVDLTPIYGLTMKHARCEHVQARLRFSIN
Sequence of Acetylcholinesterase (Homo sapiens) (P22303 whole entry, looked up): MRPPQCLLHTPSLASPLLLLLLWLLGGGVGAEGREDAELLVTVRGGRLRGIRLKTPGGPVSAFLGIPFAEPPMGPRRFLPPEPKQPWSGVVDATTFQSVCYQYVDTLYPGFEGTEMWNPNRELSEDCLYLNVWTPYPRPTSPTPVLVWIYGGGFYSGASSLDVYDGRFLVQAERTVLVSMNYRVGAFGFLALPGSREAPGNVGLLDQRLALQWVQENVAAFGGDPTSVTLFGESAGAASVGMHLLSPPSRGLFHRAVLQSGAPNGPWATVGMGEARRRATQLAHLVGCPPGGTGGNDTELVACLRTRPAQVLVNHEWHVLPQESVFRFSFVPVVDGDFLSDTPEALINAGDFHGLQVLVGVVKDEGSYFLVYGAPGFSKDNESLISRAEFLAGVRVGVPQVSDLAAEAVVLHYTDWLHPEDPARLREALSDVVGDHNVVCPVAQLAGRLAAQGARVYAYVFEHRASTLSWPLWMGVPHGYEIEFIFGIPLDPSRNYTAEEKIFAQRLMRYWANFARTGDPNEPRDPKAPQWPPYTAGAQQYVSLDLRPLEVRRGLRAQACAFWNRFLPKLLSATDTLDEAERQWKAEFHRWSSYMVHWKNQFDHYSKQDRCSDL
Sequence of Cytochrome P450 2D6 (Homo sapiens) (P10635 whole entry, looked up): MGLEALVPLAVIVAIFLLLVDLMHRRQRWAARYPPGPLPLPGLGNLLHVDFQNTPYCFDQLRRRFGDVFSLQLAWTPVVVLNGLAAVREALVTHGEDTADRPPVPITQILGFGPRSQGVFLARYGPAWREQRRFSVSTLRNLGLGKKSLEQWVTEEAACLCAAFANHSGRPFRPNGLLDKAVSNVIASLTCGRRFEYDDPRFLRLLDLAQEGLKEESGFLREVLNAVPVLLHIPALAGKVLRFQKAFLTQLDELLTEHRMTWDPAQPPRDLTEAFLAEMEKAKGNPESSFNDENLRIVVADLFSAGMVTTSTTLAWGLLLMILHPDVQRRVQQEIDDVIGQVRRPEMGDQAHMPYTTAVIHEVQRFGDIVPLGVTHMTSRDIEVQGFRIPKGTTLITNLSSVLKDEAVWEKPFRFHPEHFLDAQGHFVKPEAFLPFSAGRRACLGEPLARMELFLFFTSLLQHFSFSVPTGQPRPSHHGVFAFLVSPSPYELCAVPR
Sequence of Cytochrome P450 3A4 (Homo sapiens) (P08684 whole entry, looked up): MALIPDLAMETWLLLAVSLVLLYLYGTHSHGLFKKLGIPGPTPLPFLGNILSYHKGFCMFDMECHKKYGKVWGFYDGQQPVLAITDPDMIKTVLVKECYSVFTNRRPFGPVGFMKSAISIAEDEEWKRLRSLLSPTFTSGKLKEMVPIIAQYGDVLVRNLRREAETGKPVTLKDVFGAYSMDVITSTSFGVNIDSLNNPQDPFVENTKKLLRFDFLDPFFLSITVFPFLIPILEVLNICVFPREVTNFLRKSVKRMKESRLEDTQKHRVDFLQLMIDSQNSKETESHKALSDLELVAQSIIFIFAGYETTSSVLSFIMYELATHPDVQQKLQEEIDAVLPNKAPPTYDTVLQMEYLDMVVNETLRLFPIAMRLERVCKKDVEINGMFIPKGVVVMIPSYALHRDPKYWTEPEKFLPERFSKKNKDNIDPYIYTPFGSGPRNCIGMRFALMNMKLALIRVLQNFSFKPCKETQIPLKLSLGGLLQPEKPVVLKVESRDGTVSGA
Sequence of Cytochrome P450 2C19 (Homo sapiens) (P33261 whole entry, looked up): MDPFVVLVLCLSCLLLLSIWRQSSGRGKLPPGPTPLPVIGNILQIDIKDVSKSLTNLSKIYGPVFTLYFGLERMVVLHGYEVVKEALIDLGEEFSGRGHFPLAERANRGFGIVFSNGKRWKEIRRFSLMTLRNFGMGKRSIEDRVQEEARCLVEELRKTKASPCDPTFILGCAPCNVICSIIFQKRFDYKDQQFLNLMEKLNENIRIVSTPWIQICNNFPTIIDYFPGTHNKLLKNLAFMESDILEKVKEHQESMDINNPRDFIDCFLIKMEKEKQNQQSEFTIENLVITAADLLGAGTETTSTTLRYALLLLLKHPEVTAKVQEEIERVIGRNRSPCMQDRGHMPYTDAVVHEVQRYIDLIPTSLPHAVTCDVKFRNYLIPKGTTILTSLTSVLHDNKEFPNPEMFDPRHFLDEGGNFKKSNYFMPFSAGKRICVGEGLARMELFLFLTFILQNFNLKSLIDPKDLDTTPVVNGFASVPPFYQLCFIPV
Sequence of Voltage-gated inwardly rectifying potassium channel KCNH2 (Homo sapiens) (Q12809 whole entry, looked up): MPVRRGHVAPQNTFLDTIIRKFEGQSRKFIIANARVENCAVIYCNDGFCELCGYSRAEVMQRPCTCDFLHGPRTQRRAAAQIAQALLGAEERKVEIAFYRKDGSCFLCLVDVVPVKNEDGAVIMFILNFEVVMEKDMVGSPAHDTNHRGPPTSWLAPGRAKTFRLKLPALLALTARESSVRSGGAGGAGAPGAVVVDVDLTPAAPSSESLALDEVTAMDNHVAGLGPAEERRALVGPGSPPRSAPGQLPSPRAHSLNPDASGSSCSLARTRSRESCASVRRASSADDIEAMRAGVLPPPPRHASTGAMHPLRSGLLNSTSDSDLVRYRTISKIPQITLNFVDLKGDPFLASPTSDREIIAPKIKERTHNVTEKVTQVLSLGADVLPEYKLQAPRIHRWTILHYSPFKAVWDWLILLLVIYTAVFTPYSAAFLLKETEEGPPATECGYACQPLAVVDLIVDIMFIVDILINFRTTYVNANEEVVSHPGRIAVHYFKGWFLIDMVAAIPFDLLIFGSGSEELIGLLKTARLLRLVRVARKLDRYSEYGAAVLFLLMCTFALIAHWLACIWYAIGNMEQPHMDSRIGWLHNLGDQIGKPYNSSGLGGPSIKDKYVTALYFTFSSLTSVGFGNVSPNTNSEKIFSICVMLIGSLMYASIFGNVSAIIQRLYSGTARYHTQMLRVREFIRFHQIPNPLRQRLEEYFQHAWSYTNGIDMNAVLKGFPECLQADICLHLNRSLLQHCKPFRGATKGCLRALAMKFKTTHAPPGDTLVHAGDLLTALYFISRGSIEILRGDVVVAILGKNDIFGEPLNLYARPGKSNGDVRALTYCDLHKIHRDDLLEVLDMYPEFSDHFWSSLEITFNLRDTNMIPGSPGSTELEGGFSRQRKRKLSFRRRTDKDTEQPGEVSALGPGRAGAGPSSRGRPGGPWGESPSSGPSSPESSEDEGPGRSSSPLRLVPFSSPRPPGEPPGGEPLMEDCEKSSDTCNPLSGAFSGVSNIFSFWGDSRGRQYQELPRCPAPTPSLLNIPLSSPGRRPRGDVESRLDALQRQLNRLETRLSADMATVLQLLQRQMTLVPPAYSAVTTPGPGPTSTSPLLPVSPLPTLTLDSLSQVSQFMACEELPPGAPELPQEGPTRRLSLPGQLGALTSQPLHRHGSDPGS
Sequence of Nuclear receptor subfamily 1 group I member 2 (Homo sapiens) (O75469 whole entry, looked up): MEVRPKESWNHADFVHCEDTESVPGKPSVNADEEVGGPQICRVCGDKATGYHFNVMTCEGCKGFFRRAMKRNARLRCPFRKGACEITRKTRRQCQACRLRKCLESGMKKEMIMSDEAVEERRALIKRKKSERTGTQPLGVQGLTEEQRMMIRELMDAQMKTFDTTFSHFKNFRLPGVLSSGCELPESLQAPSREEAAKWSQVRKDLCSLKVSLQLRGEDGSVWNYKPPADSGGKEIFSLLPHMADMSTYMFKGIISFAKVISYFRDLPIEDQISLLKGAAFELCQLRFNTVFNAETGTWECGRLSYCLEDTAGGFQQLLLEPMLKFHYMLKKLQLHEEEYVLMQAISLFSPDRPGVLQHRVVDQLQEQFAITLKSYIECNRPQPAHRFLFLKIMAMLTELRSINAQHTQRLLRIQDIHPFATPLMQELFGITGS
Sequence of Cytochrome P450 2C9 (Homo sapiens) (P11712 whole entry, looked up): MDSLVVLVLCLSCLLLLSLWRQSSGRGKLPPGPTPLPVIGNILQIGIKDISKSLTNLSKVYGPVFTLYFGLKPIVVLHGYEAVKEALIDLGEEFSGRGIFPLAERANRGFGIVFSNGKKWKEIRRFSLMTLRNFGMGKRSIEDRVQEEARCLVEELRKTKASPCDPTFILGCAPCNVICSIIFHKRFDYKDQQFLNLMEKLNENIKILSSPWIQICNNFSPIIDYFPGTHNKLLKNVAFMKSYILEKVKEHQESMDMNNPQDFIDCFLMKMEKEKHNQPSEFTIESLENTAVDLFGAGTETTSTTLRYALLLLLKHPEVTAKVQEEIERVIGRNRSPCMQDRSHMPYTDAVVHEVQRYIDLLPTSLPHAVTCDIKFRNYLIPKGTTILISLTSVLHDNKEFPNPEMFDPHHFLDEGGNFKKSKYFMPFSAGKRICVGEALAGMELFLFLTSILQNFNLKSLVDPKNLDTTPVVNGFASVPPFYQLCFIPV

In the case of `N#CCCCCC#N`, the Potency result in assay [1], in assay [2], in assay [3], in [4], in assay [5] and in assay [6] was “inactive” throughout. The Potency result in [7], in assay [8], in assay [9], in assay [10], in assay [11] and in [13] was “inactive” in each case. In addition, the Potency result in assay [14] and in [15] was “inactive” each time. For the same molecule, the Potency in assay [12] is 72.5 µM (active) and inactive.
Regarding `CCNCC`, the Potency result in assay [1], in assay [2], in [3], in assay [4], in assay [5] and in assay [6] was “inactive” throughout. Besides, the Potency entry in [11], in assay [12], in assay [13] and in assay [14] was “inactive” each time. Besides, the Potency entry in assay [16] is “inactive and 28.3 µM (active)”.
`NC(=O)CN1CCCC1=O`: the Potency result in assay [1], in assay [2], in [3], in [4], in assay [5] and in assay [7] was “inactive” each time. In addition, the Potency result in assay [8], in assay [9], in assay [10], in assay [11], in assay [12] and in assay [13] was “inactive” throughout. For the same molecule, the Potency entry in [16] and in assay [14] was “inactive” throughout. Further, the max activation in assay [17] is -4.89% (inactive).
In the case of `CC1(C)C(C(=O)OC(C#N)c2cccc(Oc3ccccc3)c2)C1(C)C` (configuration not stated), the Potency entry in [1], in assay [2], in assay [3], in assay [4], in assay [5] and in assay [7] was “inactive” throughout. Besides, the Potency result in [8], in [9], in [10], in assay [11], in [14] and in [15] was “inactive” throughout. For the same molecule, the Potency was 15.5 µM (active) in assay [6]; 9 µM (active) and 22.4 µM (active) in [12]; 11.3 µM (active) and 7.96 µM (active) in [13].
For `CCCCCCCCCC(CC)c1ccc(S(=O)(=O)O)cc1` (configuration not stated), the Potency result in assay [1], in [2], in assay [4], in assay [5], in assay [18] and in [7] was “inactive” in each case. Also, the Potency result in assay [9], in assay [10], in [14] and in assay [15] was “inactive” each time. In addition, the Potency in [3] is 61.8 µM (active) and inactive and 52.9 µM (active); in assay [8], 57 µM (active) and 79.6 µM (active) and 47.4 µM (active); in [11], “inactive and 50.2 µM (active)”; in [12], 40.1 µM (active) and inactive and 35.6 µM (active); in assay [16], 63.2 µM (active) and inactive and 63.3 µM (active). In assay [17], the max activation was -0.486% (inactive). Also, the result in assay [19] was inactive.
Regarding `O=P(OCCCl)(OCCCl)OCCCl`, the Potency entry in [1], in assay [2], in assay [3], in assay [4], in assay [5] and in [7] was “inactive” in each case. Besides, the Potency result in assay [8], in [9], in assay [10], in [11], in [14] and in assay [15] was “inactive” in each case. For the same molecule, the Potency entry in assay [6] was “inactive and 19.3 µM (active)”; in assay [12] it was 70.4 µM (active); in assay [16], 35.3 µM (active) and 35.6 µM (active).
On to `CNC(=O)Oc1cccc2c1OC(C)(C)C2`, for which the Potency entry in [1], in assay [2], in assay [3], in [4], in assay [5] and in [6] was “inactive” in each case. The Potency result in [11], in [14] and in assay [15] was “inactive” each time. The Potency was 726 nM (active) and 89.4 nM (active) in assay [7]; 726 nM (active) and 200 nM (active) in assay [8]; 289 nM (active) and 126 nM (active) in [9]; 5.14 µM (active) and 1.59 µM (active) in assay [10]; 72.5 µM (active) in [12].

Values taken from PubChem BioAssay (Tox21).
